# Assay outcomes deposited in PubChem BioAssay by several laboratories.
# GDH-TPI counter: GDH-TPI coupling enzyme inhibitors, primary screen, artefact control for M. tuberculosis FBA inhibitor project, biochemical, absorbance, full deck; AID 588335, 2011; GDH-TPI coupled enzyme counterscreen, NADH absorbance; inhibition, % at 4.8 µM; 1.2% of 360,000 active; in the data active means inhibition above about 30%;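 further: 0% = DMSO wells and 100% = wells lacking the enzyme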
# BJeLR viability: MLPCN primary cell-based screen for lethality selective to Ras in HRASV12 cells; 0.17% of 300,000 active; AID 1554, 2009; inhibition, % (no concentration beside the values); BJeLR (HRASV12) viability, CellTiter-Glo ATP luminescence, 48 h; in the data active means inhibition above about 50%
# RecA intein inh: Mtb RecA intein splicing inhibitors, primary screen, biochemical, fluorescence, HTS; Protein RecA (Mycobacterium tuberculosis (strain ATCC 25618 / H37Rv)), P9WHJ3; cell-free RecA intein splicing; inhibition, % (test concentration not listed); 0.75% of 290,000 active; in the data active means inhibition above about 30%;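 further: 0% = vehicle wells and 100% = reference inhibitor control wells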
# Target sequence (P9WHJ3 whole entry, looked up): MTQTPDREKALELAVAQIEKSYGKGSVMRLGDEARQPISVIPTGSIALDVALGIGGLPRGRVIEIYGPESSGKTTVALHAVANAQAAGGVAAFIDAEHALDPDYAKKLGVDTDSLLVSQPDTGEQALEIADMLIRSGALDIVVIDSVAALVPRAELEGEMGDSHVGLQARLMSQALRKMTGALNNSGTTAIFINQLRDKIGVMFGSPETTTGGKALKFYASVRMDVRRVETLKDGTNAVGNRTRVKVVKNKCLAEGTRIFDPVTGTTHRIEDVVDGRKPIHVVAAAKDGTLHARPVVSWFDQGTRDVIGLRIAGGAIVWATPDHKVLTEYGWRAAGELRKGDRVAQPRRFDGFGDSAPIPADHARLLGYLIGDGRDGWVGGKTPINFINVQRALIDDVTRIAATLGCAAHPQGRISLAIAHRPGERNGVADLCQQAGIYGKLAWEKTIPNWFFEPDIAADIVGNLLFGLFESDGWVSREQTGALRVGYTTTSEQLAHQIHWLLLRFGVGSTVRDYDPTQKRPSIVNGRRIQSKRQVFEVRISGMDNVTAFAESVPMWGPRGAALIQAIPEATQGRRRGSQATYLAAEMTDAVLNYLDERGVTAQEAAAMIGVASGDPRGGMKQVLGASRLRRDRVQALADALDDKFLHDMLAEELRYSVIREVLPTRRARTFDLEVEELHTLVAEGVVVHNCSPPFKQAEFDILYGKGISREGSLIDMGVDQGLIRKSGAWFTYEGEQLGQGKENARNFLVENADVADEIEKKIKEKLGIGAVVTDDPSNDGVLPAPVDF
# FBA Mtb inh: Mtb FBA enzyme inhibitors, primary screen, biochemical, fluorescence, strain H37Rv; Fructose-bisphosphate aldolase (Mycobacterium tuberculosis (strain ATCC 25618 / H37Rv)), …; purified M. tuberculosis FBA, fluorescence read-out; inhibition, % at 1 µM; 2.3% of 360,000 active; in the data active means inhibition above about 27%;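 further: 0% = vehicle and 100% = reference inhibitor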
# PrPC TRFRET: inhibitors of human cell surface prion protein PrPC, primary screen, cell-based, TR-FRET | TR-FRET read-out | 0.43% of 370,000 active | AID 720596, 2013 | inhibition, % at 13.8 µM; in the data active means inhibition above about 24%; further: 0% = median of the test wells and 100% = reference compound wells
# Starred values were filed as active, the others as inactive; / = no result given; + = active, no number. Rows were chosen to be rich in hits. Some 4.2% of all compounds tested hit in one or more screens of this group.
SMILES,GDH-TPI counter,BJeLR viability,RecA intein inh,FBA Mtb inh,PrPC TRFRET
Cn1c(NNC(=O)/C=C/c2ccc3c(c2)OCO3)cc(=O)n(C)c1=O,39.2*,8.5,/,9.6,-4.5
COc1cnc(-c2ccccn2)nc1NC(C)C,0.9,3.0,-8.7,46.5*,22.5
CCCc1cc(=O)oc2c(C)c(OC(C)C(=O)NCCN3CCOCC3)ccc12 (centres undefined),3.7,6.7,-1.7,17.3,1.1
CN(C)CC(=O)N[C@H]1C[C@@H]2O[C@H](CO)CC[C@@H]2O[C@@H]1CCc1ccc(-c2ccc(F)cc2)cc1,/,/,/,/,-14.3
O=C1CCC[C@H]2C[C@H](NCc3ccc(Cl)c(Cl)c3)CC[C@]23CCCN13,/,/,/,/,-0.9
O=C(Nc1ccccc1C(F)(F)F)OCCN1C(=O)CCC12CCC(c1ccccc1)CC2 (centres undefined),/,/,/,/,-2.5
Cc1cccn2c(=O)c3cc(S(=O)(=O)c4ccc(Br)cc4)c(=N)n(C4CCCCC4)c3nc12,-2.3,-13.2,-1.8,1.0,2.8
C=CCN1C(=O)[C@@H](CC(=O)NCCc2ccccc2OC)[C@]2(C(=O)OC)CCCCC=C12,/,/,/,/,0.9
COc1ccc(COc2cc(-c3cccc(OC)c3)nc3ccc(N)cc23)cc1,4.4,22.9,-145.9,53.8*,-7.5
CCOC(=O)c1cc(-c2ccc(/C=N\n3cnnc3)o2)ccc1Cl,46.5*,3.1,3.3,0.6,-7.3
O=C(O)c1cc(-c2cccc(Cl)c2)nc2nc(N3CCCCC3)sc12,18.3,-2.6,-8.6,+,1.2
Cc1cc(C(=O)O)cc(Br)c1N,-5.5,1.4,0.1,-3.0,2.9
c1ccc(-c2ccc(-c3cn4c(n3)CCC4)cc2)cc1,0.0,19.1,6.7,157.6*,4.0
C[C@H]1[C@@H](NC(=O)c2ccc(C(C)(C)C)cc2)CC[C@@]23CCCN2C(=O)CCC[C@@H]13,/,/,/,/,-4.7
C=CCSC1=NC(=O)/C(=C/c2cccs2)S1,28.4,/,/,-1.4,-7.9
CCCCOc1ccc(Br)cc1/C(C)=N/NC1=NCCN1,-5.0,51.9*,11.6,-0.8,17.1
O=C(NCc1ccccc1)C1(C(=O)C2CC2)CC(c2ccccn2)=NO1 (centres undefined),/,/,/,/,8.0
CC1=CC(=O)C(C(C)C)=C/C1=N\OS(=O)(=O)c1ccccc1,/,/,/,/,0.3
O=C(O)c1cc(-c2cccs2)nc2ccc(F)cc12,11.8,-1.1,1.6,+,9.3
O=C1C=C(c2ccoc2)N2CCC[C@H]2C1,38.8*,/,/,1.3,2.5
COc1cccc2c3cccc(OC)c3c3[nH]cnc3c12,4.1,/,/,9.7,-0.1
CCCCN=C[C@]12CCC(O)CC1(O)CCC1[C@@H]2CC[C@]2(C)[C@H](C3C=CC(=O)O3)CCC12O (some centres undefined),-3.4,67.7*,-2.1,-1.9,5.3
CCC(c1nnnn1Cc1ccc(F)cc1)N(CCCO)Cc1cc2cc3c(cc2[nH]c1=O)OCO3 (centres undefined),34.8*,-8.8,-1.9,13.3,-2.0
CCN(CC)C(=O)CSc1nc2c(sc(=S)n2-c2ccccc2)c(=O)n1-c1ccc(OC)cc1OC,2.6,-8.3,-57.0,+,2.8
CCOC(=O)c1sc(Nc2ccc(F)cc2)nc1C,8.8,3.8,-2.1,5.5,6.7
Nc1nnnn1/N=C/c1cc(Br)ccc1O,32.4*,-9.4,-3.3,-1.8,-6.2
Cn1cc(C(=O)N/N=C/c2ccc3c(c2)OCO3)c2ccccc21,33.7*,31.6,1.0,2.4,12.5
Cc1cccc(OCC(=O)Nc2nnc(-c3ccco3)s2)c1,11.7,1.4,-1.8,6.3,1.5
